Assay results as given in the supplement of paper PMC10849652.
The full data set covers some 7,900 targets. This sample favours those with a hit. About 0.6% of all pairs of compound and target were hits. Unmarked numbers belong to inactive results.

Experiments:
Assay in all cases: log2 fold change, soluble protein after heating vs DMSO (PISA); higher = thermal stabilisation; K562 cells, 10 uM, 30 min; active = over 0.2 and 3.5 SD of the protein, either way, in both replicates (recomputed)
[1] = compound: C1COCCN1CCN2C3=CC=CC=C3N=C2NC(=O)C4=CC(=CC=C4)[N+](=O)[O-] [IRAK-1-4 Inhibitor I]
In short: (§1)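 Aliquots of K562 cells (2×10^6 cells/mL) treated with 10 μM compound for 30 min were heated for 3 min over 48°C-58°C. After pooling and extraction in PBS with 0.5% NP-40 at 4°C, soluble protein from a 21,000xg, 90 min spin was quantified by TMTpro 16plex LC-MS/MS with channel sums equalised. Thermal stability is expressed against control samples, from duplicates, as a log2 fold change.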

[2] = compound: C=CC(=O)N1CCC[C@@H](n2nc(-c3ccc(Oc4ccccc4)cc3)c3c(N)ncnc32)C1 [ibrutinib]
In short: as §1

[3] = compound: CC(=O)c1cnc2ccc(-c3cc(Cl)c(O)c(Cl)c3)nc2c1N[C@H]1CC[C@H](CN(C)C)CC1
In short: as §1

[4] = compound: CC(C)(C)Cn1c(N)nc2ccc(-c3[nH]c(C(C)(C)C)nc3-c3ccc(F)cc3)nc21 [ralimetinib]
In short: as §1

[5] = compound: CC(C)(O)CC(=O)NCCn1ccc2ncnc(Nc3ccc(Oc4cccc(C(F)(F)F)c4)c(Cl)c3)c21
In short: as §1

[6] = compound: CC(C)C1=C2N=C(C=C(N2N=C1)NCC3=CC=CC=C3)NCCCCCCN
In short: as §1

[7] = compound: CC(C)C[C@@H](C=O)NC(=O)[C@H](CC(C)C)NC(=O)[C@H](CC(C)C)NC(=O)OCc1ccccc1
In short: as §1

[8] = compound: CC(C)N(C[C@H]1O[C@@H](n2cnc3c(N)ncnc32)[C@H](O)[C@@H]1O)[C@H]1C[C@@H](CCc2nc3cc(C(C)(C)C)ccc3[nH]2)C1 [pinometostat]
In short: as §1

[9] = compound: CC1=C(C(CC(=O)N1)C2=CC=C(C=C2)C(F)(F)F)C(=O)NC3=C(C=C4C(=C3)C=NN4)F
In short: as §1

[10] = compound: CC1=C(C2=C(C=C1)C(=O)C3=CC=CC=C3N2CCCN)C
In short: as §1

Sequence of UniProt Q9BZL6 (Q9BZL6 whole entry, looked up): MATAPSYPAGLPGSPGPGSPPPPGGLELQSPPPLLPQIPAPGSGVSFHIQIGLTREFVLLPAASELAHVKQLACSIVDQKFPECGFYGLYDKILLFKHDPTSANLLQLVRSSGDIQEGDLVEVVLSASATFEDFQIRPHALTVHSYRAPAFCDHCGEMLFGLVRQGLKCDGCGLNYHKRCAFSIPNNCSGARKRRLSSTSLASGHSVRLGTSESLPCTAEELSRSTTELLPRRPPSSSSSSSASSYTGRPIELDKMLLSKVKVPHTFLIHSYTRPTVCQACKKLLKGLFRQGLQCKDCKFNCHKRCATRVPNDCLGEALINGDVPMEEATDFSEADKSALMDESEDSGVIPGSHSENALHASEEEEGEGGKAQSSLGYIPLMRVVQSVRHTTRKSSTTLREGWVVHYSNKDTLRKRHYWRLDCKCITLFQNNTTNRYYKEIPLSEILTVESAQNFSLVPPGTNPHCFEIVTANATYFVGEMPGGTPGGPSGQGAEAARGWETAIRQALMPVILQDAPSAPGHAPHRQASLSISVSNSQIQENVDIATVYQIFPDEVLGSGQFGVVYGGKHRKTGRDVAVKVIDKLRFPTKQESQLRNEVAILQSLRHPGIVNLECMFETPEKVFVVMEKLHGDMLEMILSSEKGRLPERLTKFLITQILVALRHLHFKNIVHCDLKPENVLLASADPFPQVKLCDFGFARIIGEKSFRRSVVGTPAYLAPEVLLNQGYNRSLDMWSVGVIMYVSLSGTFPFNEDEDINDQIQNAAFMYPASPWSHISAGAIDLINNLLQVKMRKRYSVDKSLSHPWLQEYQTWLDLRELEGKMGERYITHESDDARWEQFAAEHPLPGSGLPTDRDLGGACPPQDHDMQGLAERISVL
Sequence of UniProt P53609 (P53609 whole entry, looked up): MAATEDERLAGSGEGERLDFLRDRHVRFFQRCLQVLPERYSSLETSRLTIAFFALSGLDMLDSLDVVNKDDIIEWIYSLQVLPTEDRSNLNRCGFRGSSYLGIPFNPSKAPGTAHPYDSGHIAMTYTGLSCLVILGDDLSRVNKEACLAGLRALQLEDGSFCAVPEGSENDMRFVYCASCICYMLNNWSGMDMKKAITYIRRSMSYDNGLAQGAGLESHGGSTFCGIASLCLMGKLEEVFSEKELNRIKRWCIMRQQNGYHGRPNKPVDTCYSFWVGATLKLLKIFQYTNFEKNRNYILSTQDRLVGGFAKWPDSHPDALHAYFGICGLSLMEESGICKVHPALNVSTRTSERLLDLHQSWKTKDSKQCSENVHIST
Sequence of UniProt P31323 (P31323 whole entry, looked up): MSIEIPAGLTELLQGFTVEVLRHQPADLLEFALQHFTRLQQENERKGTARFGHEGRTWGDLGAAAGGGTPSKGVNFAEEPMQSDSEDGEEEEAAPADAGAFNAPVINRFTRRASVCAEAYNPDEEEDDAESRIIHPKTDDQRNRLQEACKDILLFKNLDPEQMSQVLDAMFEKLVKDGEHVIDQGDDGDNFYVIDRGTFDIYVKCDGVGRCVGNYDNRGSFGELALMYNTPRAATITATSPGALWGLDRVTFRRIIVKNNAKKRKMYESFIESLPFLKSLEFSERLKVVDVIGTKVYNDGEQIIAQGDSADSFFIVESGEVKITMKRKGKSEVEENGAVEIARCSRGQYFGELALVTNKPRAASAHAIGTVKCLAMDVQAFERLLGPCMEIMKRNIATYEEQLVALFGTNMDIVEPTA
Sequence of UniProt Q9H814 (Q9H814 whole entry, looked up): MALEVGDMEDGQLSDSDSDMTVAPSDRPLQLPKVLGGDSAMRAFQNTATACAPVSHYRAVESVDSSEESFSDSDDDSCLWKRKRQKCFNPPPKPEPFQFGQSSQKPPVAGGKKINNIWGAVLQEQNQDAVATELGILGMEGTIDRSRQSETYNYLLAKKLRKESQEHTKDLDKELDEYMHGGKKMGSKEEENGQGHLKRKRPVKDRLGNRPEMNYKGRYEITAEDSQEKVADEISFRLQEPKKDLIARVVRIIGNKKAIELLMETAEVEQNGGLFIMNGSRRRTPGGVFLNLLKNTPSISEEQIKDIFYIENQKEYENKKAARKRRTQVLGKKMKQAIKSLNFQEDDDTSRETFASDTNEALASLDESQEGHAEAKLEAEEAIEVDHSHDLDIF
Sequence of UniProt Q86T03 (Q86T03 whole entry, looked up): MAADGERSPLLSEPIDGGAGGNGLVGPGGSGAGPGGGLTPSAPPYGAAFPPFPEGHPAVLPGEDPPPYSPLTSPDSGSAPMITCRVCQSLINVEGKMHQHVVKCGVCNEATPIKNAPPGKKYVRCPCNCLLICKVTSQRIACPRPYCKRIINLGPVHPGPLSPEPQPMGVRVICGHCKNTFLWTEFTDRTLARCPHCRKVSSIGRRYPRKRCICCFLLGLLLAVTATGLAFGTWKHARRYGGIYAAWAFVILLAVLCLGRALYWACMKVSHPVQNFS
Sequence of UniProt Q96AD5 (Q96AD5 whole entry, looked up): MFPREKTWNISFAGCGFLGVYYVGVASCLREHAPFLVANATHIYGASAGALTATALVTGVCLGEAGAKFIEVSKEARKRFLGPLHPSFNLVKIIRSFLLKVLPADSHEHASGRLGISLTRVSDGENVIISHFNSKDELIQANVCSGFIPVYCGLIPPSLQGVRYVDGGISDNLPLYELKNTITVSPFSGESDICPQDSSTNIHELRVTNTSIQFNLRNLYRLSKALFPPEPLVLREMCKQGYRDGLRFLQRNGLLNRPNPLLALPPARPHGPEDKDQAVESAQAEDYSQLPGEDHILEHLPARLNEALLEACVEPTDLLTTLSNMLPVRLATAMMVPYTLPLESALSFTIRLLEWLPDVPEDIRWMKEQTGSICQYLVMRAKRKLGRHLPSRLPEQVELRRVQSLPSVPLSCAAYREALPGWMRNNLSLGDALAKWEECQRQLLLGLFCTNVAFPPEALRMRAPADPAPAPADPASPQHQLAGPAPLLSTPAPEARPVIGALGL
Sequence of UniProt Q15121 (Q15121 whole entry, looked up): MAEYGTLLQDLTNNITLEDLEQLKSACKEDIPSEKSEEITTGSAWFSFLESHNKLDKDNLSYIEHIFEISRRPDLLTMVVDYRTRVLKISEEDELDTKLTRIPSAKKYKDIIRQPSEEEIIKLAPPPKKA
Sequence of UniProt P05771 (P05771 whole entry, looked up): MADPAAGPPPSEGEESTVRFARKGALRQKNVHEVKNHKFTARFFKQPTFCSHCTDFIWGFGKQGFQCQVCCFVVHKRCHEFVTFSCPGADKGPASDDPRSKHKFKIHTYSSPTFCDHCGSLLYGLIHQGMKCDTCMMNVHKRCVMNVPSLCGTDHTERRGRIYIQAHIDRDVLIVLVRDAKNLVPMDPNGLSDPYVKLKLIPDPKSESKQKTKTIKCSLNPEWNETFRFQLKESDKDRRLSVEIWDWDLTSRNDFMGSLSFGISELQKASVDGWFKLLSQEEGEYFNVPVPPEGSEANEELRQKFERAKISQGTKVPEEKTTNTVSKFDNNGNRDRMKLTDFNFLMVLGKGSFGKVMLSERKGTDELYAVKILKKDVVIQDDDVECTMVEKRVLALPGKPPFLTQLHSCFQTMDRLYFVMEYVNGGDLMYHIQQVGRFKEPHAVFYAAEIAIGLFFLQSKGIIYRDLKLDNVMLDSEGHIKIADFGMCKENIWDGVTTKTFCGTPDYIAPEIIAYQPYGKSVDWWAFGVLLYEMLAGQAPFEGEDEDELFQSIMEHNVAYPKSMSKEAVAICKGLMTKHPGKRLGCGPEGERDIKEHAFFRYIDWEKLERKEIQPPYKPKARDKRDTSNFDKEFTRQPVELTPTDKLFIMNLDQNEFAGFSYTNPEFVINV
Sequence of UniProt P11498 (P11498 whole entry, looked up): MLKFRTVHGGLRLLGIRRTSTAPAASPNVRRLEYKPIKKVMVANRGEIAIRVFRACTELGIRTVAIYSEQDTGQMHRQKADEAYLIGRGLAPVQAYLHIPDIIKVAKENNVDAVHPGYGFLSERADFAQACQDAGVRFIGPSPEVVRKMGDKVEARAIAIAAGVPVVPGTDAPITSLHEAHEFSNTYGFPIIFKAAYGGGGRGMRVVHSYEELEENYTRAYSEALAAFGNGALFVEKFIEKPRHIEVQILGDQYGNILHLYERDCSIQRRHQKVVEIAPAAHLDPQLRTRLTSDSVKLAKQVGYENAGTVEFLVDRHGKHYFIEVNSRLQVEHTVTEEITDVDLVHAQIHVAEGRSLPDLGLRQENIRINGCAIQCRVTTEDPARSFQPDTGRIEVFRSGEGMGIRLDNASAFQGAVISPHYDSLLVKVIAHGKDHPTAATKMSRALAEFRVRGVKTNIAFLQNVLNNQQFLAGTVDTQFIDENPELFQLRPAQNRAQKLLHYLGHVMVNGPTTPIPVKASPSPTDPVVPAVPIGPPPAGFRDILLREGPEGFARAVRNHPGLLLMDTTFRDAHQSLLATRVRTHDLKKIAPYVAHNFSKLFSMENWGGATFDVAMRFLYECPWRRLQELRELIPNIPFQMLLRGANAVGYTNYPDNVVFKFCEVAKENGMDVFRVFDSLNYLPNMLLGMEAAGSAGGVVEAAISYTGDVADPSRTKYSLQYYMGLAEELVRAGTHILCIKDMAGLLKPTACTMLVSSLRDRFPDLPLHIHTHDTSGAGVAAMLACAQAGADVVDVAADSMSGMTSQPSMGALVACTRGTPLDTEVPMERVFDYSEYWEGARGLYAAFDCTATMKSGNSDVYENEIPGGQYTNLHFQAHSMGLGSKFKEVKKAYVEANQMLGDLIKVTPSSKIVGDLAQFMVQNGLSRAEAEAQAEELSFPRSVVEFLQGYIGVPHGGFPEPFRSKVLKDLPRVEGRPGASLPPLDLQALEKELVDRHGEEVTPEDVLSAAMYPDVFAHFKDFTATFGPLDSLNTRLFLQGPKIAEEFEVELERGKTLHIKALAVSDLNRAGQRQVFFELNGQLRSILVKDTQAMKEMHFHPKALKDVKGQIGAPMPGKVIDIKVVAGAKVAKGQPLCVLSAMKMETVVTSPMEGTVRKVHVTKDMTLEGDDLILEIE

Target | log2 fold change [1] | log2 fold change [2] | log2 fold change [3] | log2 fold change [4] | log2 fold change [5] | log2 fold change [6] | log2 fold change [7] | log2 fold change [8] | log2 fold change [9] | log2 fold change [10]
PGGT1B (UniProt P53609) | 0.003 | -0.004 | -0.062 | -0.055 | 0.026 | -0.019 | 0.026 | -0.03 | 0.027 | -0.028
POLR3B (UniProt Q9NW08) | -0.121 | -0.048 | 0.044 | 0.052 | -0.116 | -0.183 | 0.055 | 0.115 | -0.035 | 0.297 (active)
PARL (UniProt Q9H300) | 0.019 | 0.007 | 0.003 | -0.022 | -0.003 | -0.233 (active) | 0.005 | -0.006 | 0.059 | 0.017
PRKD2 isoform 3 (UniProt Q9BZL6) | -0.046 | -0.057 | -1.03 (active) | 0.089 | -0.302 | -0.216 | 0.074 | 0.056 | 0.192 | -0.087
PYGB (UniProt P11216) | -0.029 | 0.037 | -0.246 (active) | -0.025 | 0.025 | 0.01 | 0.005 | 0.011 | 0.055 | 0.087
PLK1 (UniProt P53350) | -0.035 | 0.022 | -1.17 (active) | 0.006 | -0.011 | 0.186 | 0.015 | 0.019 | 0.005 | 0.144
PPM1G (UniProt O15355) | -0.095 | -0.102 | -0.098 | -0.044 | -0.17 | -0.223 | 0.088 | -0.067 | -0.121 | -0.002
POLR3D (UniProt P05423) | -0.017 | 0.766 | 0.022 | 0.043 | -0.1 | -0.158 | -0.002 | 0.109 | 0.012 | 0.009
PPP2R5A (UniProt Q15172) | 0.005 | -0.024 | 0.004 | 0.066 | -0.16 | -0.193 | 0.023 | 0.025 | 0.02 | 0.071
PRKAR2B (UniProt P31323) | -0.038 | -0.011 | -0.833 (active) | -0.039 | -0.007 | -0.068 | 0.044 | 0.108 | -0.075 | 0.022
POLD3 (UniProt Q15054) | -0.013 | -0.01 | -0.043 | -0.001 | -0.114 | -0.357 (active) | -0.117 | -0.016 | -0.091 | 0.013
PRCP (UniProt P42785) | 0.04 | 0.012 | 0.014 | -0.01 | -0.072 | -0.077 | -0.025 | -0.006 | 0.012 | -0.101
PNN (UniProt Q9H307) | 0.051 | -0.047 | -0.134 | 0.032 | 0.004 | -0.146 | 0.145 | 0.124 | 0.056 | 
PARP1 (UniProt P09874) | -0.068 | -0.027 | -0.052 | 0.039 | 0.108 | -0.068 | 0.018 | -0.009 | -0.004 | 0.578 (active)
PPP1R12A (UniProt O14974) | -0.013 | -0.022 | -0.666 (active) | 0 | 0 | -0.119 | -0.014 | -0.003 | -0.514 (active) | -0.01
PHAX (UniProt Q9H814) | 0.015 | 0.027 | -0.041 | 0.002 | 0.024 | -0.16 | 0.019 | 0.016 | 0.071 | -0.253 (active)
PRKCB isoform 2 (UniProt P05771) | 0.027 | -0.009 | -0.373 (active) | 0.022 | -0.057 | -0.049 | 0.028 | 0.014 | 0.013 | -0.025
PLEKHM2 (UniProt Q8IWE5) | -0.018 | -0.073 | -0.085 | 0.162 | 0.016 | -0.034 | -0.102 | -0.042 | -0.069 | 0.016
PCYT1B (UniProt Q9Y5K3) | 0.014 | -0.029 | -0.072 | 0.011 | 0.001 | -0.172 | 0.027 | -0.011 | 0.058 | -0.12
PNPLA2 (UniProt Q96AD5) | -0.006 | 0.166 | -0.116 | -0.009 | 0.044 | -0.184 | 0.121 | -0.018 | -0.083 | -0.004
PSMD8 (UniProt P48556) | -0.058 | -0.033 | 0.076 | -0.012 | 0.022 | 0.016 | -0.194 | 0.031 | 0.051 | -0.014
PEA15 isoform 2 (UniProt Q15121) | 0.025 | -0.024 | 0.054 | 0.007 | -0.079 | -0.045 | -0.046 | -0.004 | 0.007 | 0.038
PBX2 (UniProt P40425) | -0.078 | 0.023 | -0.122 | 0.04 | -0.145 | -0.184 | 0.078 | -0.058 | 0.131 | -0.005
POM121 (UniProt Q96HA1) | -0.022 | 0.005 | -0.164 | 0.083 | 0.016 | -0.241 | 0.178 | 0.065 | -0.042 | -0.057
PRKAA1 isoform 2 (UniProt Q13131) | 0.046 | -0.006 | -0.343 (active) | -0.003 | -0.009 | -0.025 | -0.014 | -0.014 | 0.022 | 0.019
POLR1A (UniProt O95602) | 0.06 | 0.06 | 0.022 | 0.153 | -0.022 | -0.091 | 0.005 | 0.07 | 0.052 | -0.14
PHKG2 (UniProt P15735) | -0.034 | -0.008 | 0.39 (active) | 0.031 | -0.121 | -0.041 | 0.017 | 0.054 | -0.041 | 0.115
PSMC1 (UniProt P62191) | -0.053 | -0.024 | 0.056 | 0.018 | 0.002 | 0.04 | -0.212 (active) | 0.032 | 0.031 | -0.007
PC (UniProt P11498) | -0.024 | 0.04 | -0.151 | -0.02 | -0.038 | 0.183 | -0.037 | -0.016 | -0.081 | 0.15
PIP4P1 isoform 2 (UniProt Q86T03) | -0.011 | 0.003 | -0.002 | 0.003 | -0.004 | -0.329 (active) | 0.022 | -0.031 | 0.131 | -0.062
